According to PubChem BioAssay (NCI):
This is part of a sample that, as a whole, favours compounds with a hit. Of some 83,000 tested, about 20% had one in any assay.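 Interpretation: 100, growth as untreated; towards 0, rising growth inhibition; 0, no net growth; 0 to -100, cell death. Compounds scoring below 10 were considered active.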 A number with no mark means an inactive call. Activity calls are given as the source filed them.

Tests used:
Assay in all cases: NCI-60 one-dose screen, 48 h (100 = growth as untreated, 0 = no growth, -100 = all killed)
NCI-H23 lung = details: 10 µM unless noted
NCI-H226 lung = details: 10 µM unless noted
NCI-H322M lung = details: 10 µM unless noted
HOP-62 NSCLC = details: 10 µM unless noted
NCI-H460 lung = details: 10 µM unless noted
HOP-92 NSCLC = details: 10 µM
A549/ATCC NSCLC = details: 10 µM unless noted
786-0 renal = details: 10 µM unless noted
COLO 205 colon = details: 10 µM unless noted
NCI-H522 lung = details: 10 µM unless noted

| SMILES | growth (NCI-H23 lung) | growth (NCI-H226 lung) | growth (NCI-H322M lung) [%] | growth (HOP-62 NSCLC) | growth (NCI-H460 lung) | growth (HOP-92 NSCLC) | growth (A549/ATCC NSCLC) | growth (786-0 renal) | growth (COLO 205 colon) | growth (NCI-H522 lung) [%] |
| --- | --- | --- | --- | --- | --- | --- | --- | --- | --- | --- |
| CS(=O)(=O)Nc1cc(-c2ccc3ncc(C#N)c(NCc4ccccc4)c3c2)cnc1Cl | 0.346% (active) | -9.59% (active) | 16.5 | 2.7% (active) | 3.01% (active) | -16.8% (active) | 7.72% (active) | 0.0627% (active) | 6.54% (active) | – |
| Nc1nc(Nc2ccccc2SSc2ccccc2Nc2nc(N)nc(-c3cccc(Br)c3)n2)nc(-c2cccc(Br)c2)n1 | 31.6% | 47.8% | 94.8 | 11.8% | 31.8% | 86% | 1.19% (active) | 79.3% | 116% | – |
| N=c1c2cc(-c3ccccc3)oc2ncn1/N=C/c1ccc(Cl)cc1 | 97.8% | 71% | 90.9 | 82.6% | 6.07% (active) | 105% | 41.7% | 85.5% | 89.2% | 91.6 |
| Nc1ncc(-c2ccc3ncnc(N4CCc5cc(F)c(F)cc54)c3c2)cn1 | 38.3% | 29.1% | 33.1 | 13.4% | 18.9% | -7.6% (active) | 15.6% | 14.2% | 43.6% | 34 |
| COc1ccc(N2C(=O)c3cc(Cl)ccc3NC2SCc2ccccc2)cc1 (stereo unspecified) | 97% | 96.2% | 97.1 | 102% | 109% | 92.1% | 91.5% | 92% | 114% | 87.4 |
| Cc1c(Cl)cccc1S(=O)(=O)Nc1ccc2c(c1)C(=O)N(C1CCC(=O)NC1=O)C2=O (stereo unspecified) | 102% | 66.6% | 88.8 | 73.5% | 111% | 49% | 104% | 78.9% | 62.3% | 94.2 |
| COc1ccc(C2c3sc4c(C)cccc4c3Oc3nc(CC(=O)Nc4ccccc4)[nH]c(=O)c32)cc1 (stereo unspecified) | 62.2% | 65.8% | 95.4 | 60.5% | 87.1% | 59.1% | 93.7% | 95.3% | 106% | – |
| O=C(NNc1nc2cc(F)c(F)cc2n2c(CN3CC4CNCC4C3)ccc12)c1cnccn1 (stereo unspecified) | 26.7% | 16.8% | 26.7 | 10.8% | 1.73% (active) | 37.4% | 16.9% | 16.5% | 11.4% | 11.2 |
| C=CC(=O)N1CC=C(c2cc3c(N[C@H](C)c4ccccc4)ncnc3[nH]2)CC1 | 78.4% | 58.7% | 27.2 | 58.1% | 101% | 39% | 60.4% | 49.9% | 92.1% | – |
| O=C(NNc1nc2cc(F)ccc2n2c(CN3CC4CNCC4C3)ccc12)c1cnccn1 (stereo unspecified) | 35.4% | 25% | 31.8 | 24.9% | 4.93% (active) | 50.8% | 21.5% | 16.3% | 18.3% | 16.9 |
| Cn1ccnc1C(=O)/C=C/c1ccc(CNC(=O)c2ccc(F)cc2)cc1 | 5.81% (active) | 51.7% | 29.7 | 41.6% | -27.1% (active) | 62.3% | 27.6% | 21.9% | 42.8% | 24.3 |
